Shown are actives, neighbours in structure and some others; about 1.2% of the full set was active somewhere.
pAkt inh: inhibitors of Akt phosphorylation. Neuro2A IGF-stimulated pAkt S473 HTRF, 20 min; stronger effect = lower value. activity change, % for hits at 50 µM. hit rate 0.32% among 360,000; in the data active means activity change below about -80%; inconclusive means mostly about -51% to -80%; further: on the % scale 0 is the no-effect control and ±100 the full control effect
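Single-point screen (50 µM final compound) in Neuro2A cells stimulated 20 min with 6 nM IGF at 37 deg C. After lysis, Ser473-phosphorylated Akt read by HTRF (ex 330 nm, em 615/665 nm) as the 665/615 ratio.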
RXFP1 agonist: RXFP1 (human) receptor agonism; hit rate 0.3% among 370,000; AID 2676; HEK293T-RXFP1 cAMP TR-FRET, 30 min; response scale: percent of porcine relaxin response, buffer zero; Potency, µM (highest dose often 57.5 µM), for inactives: at the highest dose activation, usual class: activators; active means well fitted activation curve with a large enough effect; inconclusive means small, poorly fitted or top-dose-only effect; further: potency means the concentration at half of the fitted maximal effect; on the % scale 0 is the no-effect control and ±100 the full control effect; nearly all actives have a fitted effect of over 60% in size
Target sequence (Q9HBX9 whole entry, looked up): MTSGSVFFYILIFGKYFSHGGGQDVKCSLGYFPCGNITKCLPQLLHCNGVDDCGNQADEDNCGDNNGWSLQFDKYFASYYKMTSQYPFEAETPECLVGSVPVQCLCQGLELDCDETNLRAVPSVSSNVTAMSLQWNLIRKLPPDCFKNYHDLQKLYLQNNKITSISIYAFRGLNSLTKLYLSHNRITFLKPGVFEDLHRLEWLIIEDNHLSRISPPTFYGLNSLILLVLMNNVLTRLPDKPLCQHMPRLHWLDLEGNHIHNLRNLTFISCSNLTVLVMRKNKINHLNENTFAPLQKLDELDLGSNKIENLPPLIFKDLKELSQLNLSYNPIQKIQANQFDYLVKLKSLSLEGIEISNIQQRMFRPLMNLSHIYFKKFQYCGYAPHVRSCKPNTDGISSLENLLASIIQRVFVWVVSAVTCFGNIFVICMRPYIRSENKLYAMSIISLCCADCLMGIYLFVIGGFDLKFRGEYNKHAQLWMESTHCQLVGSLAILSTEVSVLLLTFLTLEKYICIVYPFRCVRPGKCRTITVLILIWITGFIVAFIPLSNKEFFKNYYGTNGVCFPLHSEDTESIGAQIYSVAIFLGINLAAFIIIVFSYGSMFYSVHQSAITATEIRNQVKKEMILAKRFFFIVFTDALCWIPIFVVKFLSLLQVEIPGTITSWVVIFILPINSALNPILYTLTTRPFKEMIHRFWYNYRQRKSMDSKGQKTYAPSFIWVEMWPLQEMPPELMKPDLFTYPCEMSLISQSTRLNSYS
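HEK293T cells stably expressing RXFP1 were pretreated with the PDE4 inhibitor Ro 20174, exposed to compounds for 30 min at 37C, lysed, and cAMP was read by TR-FRET. Data normalized to buffer (basal) and 29 nM porcine relaxin (100%).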
gsp agonist: activates gsp, the McCune-Albright syndrome mutation; gsp mutant cells, cAMP HTRF, 30 min; Potency, µM (highest dose often 76.9 µM), for the others: top-dose activation (cAMP increase), usual class: activators; hit rate 0.13% among 340,000; active means well fitted activation curve with a large enough effect; inconclusive means small, poorly fitted or top-dose-only effect, or another doubt; inactive means no such curve, though single readings can be large or run the other way; cell line not stated here;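 further: phosphodiesterase inhibitor Ro 20-1724 added with compounds to block cAMP breakdown; potency means the concentration at half of the fitted maximal effect; nearly all actives have a fitted effect of over 60% in size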
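Cells stably selected in G418 were plated at 2000/well, grown 16-24 hr, then given compounds in DMSO with the PDE inhibitor […] (300 uM solution added) for 30 min at 37C; cAMP was read by HTRF.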
RXFP1 antag: RXFP1 (human) relaxin receptor antagonism; Q9HBX9; HEK293-RXFP1, relaxin-stimulated cAMP HTRF, 30 min; stronger effect = lower value; activity change, negative = inhibition, % at 57.5 µM; hit rate 0.59% among 350,000;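 active means activity change of -60% or lower, but not beyond a set lower limit; inconclusive means change between -60% and -40%, or beyond the set limit; inactive means change above -40%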; further: on the % scale 0 is the no-effect control and ±100 the full control effect
gsp antag: gsp mutant antagonism. gsp-mutant cells, cAMP HTRF, 30 min. Potency, µM (top dose mostly 76.9 µM), without a hit: at the highest dose activity change, negative = inhibition, usual class: inhibitors. hit rate 0.4% among 340,000. AID 624288; calls by dose curve; cell line not stated here;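 further: intracellular cAMP measured with PDE inhibitor Ro 20-1724 present during compound exposure; potency means the concentration at half of the fitted maximal effect; on the % scale 0 is the no-effect control and ±100 the full control effect; nearly all actives have a fitted effect of over 65% in size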
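Cells in G418 medium, seeded 16-24 h, 37C; buffer exchange to DPBS + 1 mM CaCl2, 0.5 mM MgCl2, 0.05% BSA; cpds in DMSO + […] (300 uM stock), 30 min 37C; HTRF cAMP detection.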
An asterisk follows results filed as active; i = inactive; ? = inconclusive; . = no result given; [ ] = another dose, or the depositor's remark.

SMILES | pAkt inh | RXFP1 agonist | gsp agonist | RXFP1 antag | gsp antag
COCCNC(=O)c1c(-c2ccccc2)c(-c2ccccc2)nn(C)c1=O | . | -2% | . | -6 | .
O=[N+]([O-])c1ccc(CS(=O)c2ccccc2)cc1 (configuration not stated) | i | . | 18% | 0 | 2%
CCOC(=O)c1c(NC(=O)COc2cccc3c2CCN(C)C3=O)sc2c1CCC2 | i | 0% | -40% | 15 | 14µM*
O=[N+]([O-])c1ccc(-c2cnc(SCc3ccccc3Cl)[nH]2)cc1 | i | -1% | -4% | -8 | -10%
CC(C)c1nnc(NC(=O)c2nc(S(=O)(=O)Cc3ccc(F)cc3)ncc2Cl)s1 | i | -3% | -17%[15.4 µM] | ? | 28µM*
O=C(O)c1ccccc1NC(=O)c1cc2ccccc2oc1=O | i | 4% | ? | -14 | 32µM*
Cc1cc(/C=C2\SC(=S)NC2=O)c(C)[nH]1 | i | 1% | -5% | -111* | -25%
CSc1nc(-c2ccc(Cl)cc2)nn1S(=O)(=O)c1ccc(Cl)cc1 | i | 1% | -18% | -3 | 4%
CCOc1ccc(C2c3c(-c4ccc(C)cc4)n[nH]c3C(=O)N2c2ccc(Cl)cc2)cc1 (configuration not stated) | . | 3% | . | . | .
Cc1ccc2[nH]c3c(=S)nc[nH]c3c2c1 | i | 3.5µM* | 11µM* | 19 | 31%
COc1ccc(Cl)cc1NC(=O)c1cc(C)nc2c1c(C)nn2-c1ccccc1 | . | 0% | . | 1 | .
CN(C)S(=O)(=O)Oc1ccsc1C(=O)Nc1cccc(Cl)c1Cl | i | 0% | -29% | 3 | ?
CCOC(=O)c1c(NC(=O)C(C)OC(=O)C2=COCCO2)sc2c1CCCC2 (configuration not stated) | i | -1% | -16% | -15 | 22µM*
C=C(C)C(=O)OCC(O)CO (configuration not stated) | . | . | . | 10 | .
O=C(O)C1Cc2ccccc2CN1C(=O)CSc1nnc2ccccn12 (configuration not stated) | i | 35µM* | 33%[15.4 µM] | 9 | 17%
O=C1c2[nH]nc(-c3ccc(F)cc3)c2C(c2ccccc2F)N1c1ccccc1 (configuration not stated) | . | 6% | . | -68* | .
CCN1C(=O)c2ccccc2S(=O)(=O)c2ccc(C(=O)NCc3ccc(C)cc3)cc21 | . | 0% | . | . | .
Cc1noc(C)c1C(=O)N1CCCC(C(=O)c2ccc(Cl)cc2)C1 (configuration not stated) | i | 1% | -25%[15.4 µM] | -14 | 14%
CC1(C(=O)O)CC(C)(C(=O)O)CC(C)(C(=O)O)C1 (configuration not stated) | -119%* | 0% | 1% | 12 | 6%
CCN(CC)S(=O)(=O)c1ccc(OC)c(NC(=O)CSCc2c(C)noc2C)c1 | i | . | 18µM* | 14 | 4%
O=C(Nc1cccc(NC(=O)c2cccs2)c1)c1ccc(Br)cc1 | i | 3% | -29% | -71* | -21%
CCS(=O)(=O)Nc1ccc(C2=NN(C(=O)c3ccco3)C(c3cccs3)C2)cc1 (configuration not stated) | i | 2% | 3%[15.4 µM] | -17 | ?
COc1cc2c(cc1OC)C(c1ccc(F)cc1)N(c1ccccc1)C(=O)C2 (configuration not stated) | . | -1% | . | -13 | .
O=C1C(=O)N(Cc2cccnc2)C(c2ccc(Br)cc2)/C1=C(\O)c1ccc2c(c1)OCCO2 (configuration not stated) | i | ? | 8.9µM* | 0 | 12%
COc1ccc(CCNC(=O)c2c(C)oc3nc(C)nc(N4CCOCC4)c23)cc1OC | . | 0% | . | 3 | .
SMILES | pAkt inh | RXFP1 agonist | gsp agonist | RXFP1 antag | gsp antag
Cc1[nH]nc2c1/C(=N\O)CC(C)(C)C2 | i | 0% | 6% | -5 | 8%
Cc1ccc(NC(=O)CCCn2c(=O)c3cccn3c3cccnc32)cc1C | . | 14% | . | 0 | .
Cc1cc(C)c(OCC(=O)N(Cc2cccc(F)c2)Cc2ccco2)c(C)c1 | . | 1% | . | -102* | .
Cc1cc(SCC(=O)NCc2ccc(Cl)cc2)nc(=O)[nH]1 | . | -2% | . | . | .
CC1Cc2cc(/C(O)=C3/C(=O)C(=O)N(CCN4CCOCC4)C3c3cccc(Cl)c3)ccc2O1 (configuration not stated) | i | 22% | ? | 19 | -1%
CC1(C(=O)Nc2nc3ccccc3s2)CC1(Br)Br (configuration not stated) | i | 20µM* | 6% | -1 | 13%
COc1cccc(NC(=O)c2nnn(Cc3cccc(C(F)(F)F)c3)c2N)c1 | . | 0% | . | -10 | .
COc1cccc(CNC(=O)c2ccc(-n3c(C)cc4c3CCCC4)cc2)c1 | . | 4% | . | -5 | .
C[C@@H](O)[C@H]1C(=O)N2C(C(=O)O)=C([C@H]3CCCO3)S[C@H]12 | . | . | . | -4 | .
O=C(CSc1ncc2c(n1)-c1ccc(Cl)cc1N(Cc1ccccc1)S2(=O)=O)Nc1ccccc1C(F)(F)F | . | 8% | . | -4 | .
Cn1c(=O)c(Oc2ccc(Cl)cc2)c(O)c2ccccc21 | i | 4% | 18% | -3 | -18%
COc1ccc(OC)c(/C=C2\SC(=S)N(NS(=O)(=O)c3ccc(C)cc3)C2=O)c1 | i | 3% | 1% | ? | ?
O=C(CNC(=O)c1cccc(F)c1)OCc1cc(=O)n2cc(Br)ccc2n1 | i | ? | ? | . | 3%
CCCN(CCc1cccs1)[C@H]1CCc2c(O)cccc2C1 | . | . | . | 22 | .
Cc1ccc(/C=N/n2c(COc3ccccc3)n[nH]c2=S)cc1 | i | 0% | 23% | -2 | -20%
O=C(O)c1ccc(NC(=S)NC(=O)c2ccc(-c3ccccc3)cc2)cc1 | i | 1% | -23% | ? | 20µM*
CC(C)(C)C(=O)/C=C(\N)c1ccncc1 | -101%* | 0% | -42% | -5 | -10%
CC(C)c1ccc2oc(=O)cc(CN3CCN(c4ccc(F)cc4)CC3)c2c1 | i | 0% | 4% | -19 | 35µM*
COc1ccc(C(C)=O)cc1Cn1c(=O)cc(C)[nH]c1=O | i | 2% | -1% | 1 | 1%
Cc1ccc2[nH]c3c(N4CCN(Cc5ccccc5)CC4)ncnc3c2c1 | i | -3% | -14% | ? | 16µM*
CCOC(=O)CC(NC(=O)CCc1c(C)nc2nc(C)nn2c1C)c1ccc(OC(C)C)cc1 (configuration not stated) | i | 18µM* | ? | -6 | 8%
Cc1ccccc1NC(=O)CSc1nnc(-c2ccccc2)n1-c1ccccc1 | -98%* | 9% | 19% | 29 | 18%
Cc1nc2ccc(NC(=O)c3cnc(Cl)c(Cl)c3)cc2s1 | i | 11% | 15%[15.4 µM] | -11 | 8.9µM*
CCCc1nnc(NC(=O)c2nc(S(=O)(=O)Cc3cccc(C)c3)ncc2Cl)s1 | i | -1% | 9% | -36 | 28µM*
COc1ccc(/C=C/c2nc(-c3ccccc3O)n[nH]2)cc1OC | i | -1% | -17% | -100* | -10%

Bioassay records from PubChem.
